The list is not random: actives were taken first. Their share in the collection is about 20%.
CHX counter: counter-screen for Shiga toxin inhibitors: cycloheximide protein synthesis inhibition. cell reporter, cycloheximide protein synthesis inhibition counterscreen. max response, %. hit rate 12% among 300,000; in the data active means max response mostly above about 13%, no sharp cut-off; inactive means mostly below about 14%; further: read at 38.3 µM for the half of the compounds with a filed dose; 0% is about no effect
Pf growth 96h: P. falciparum growth inhibition at 96 hour, primary screen for plastid delayed-death inhibitors. P. falciparum luciferase reporter growth, 96 h. Potency, µM (top dose mostly 28.7 µM), for the others: at the top dose activity change, negative = inhibition, actives largely listed as inhibitors. hit rate 6.9% among 320,000. AID 504834; further: potency means the concentration at half of the fitted maximal effect; on the % scale 0 is the no-effect control and ±100 the full control effect
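Two parasite generations (96 h, 37 C, 5% CO2) of compound exposure in infected erythrocytes (0.05% parasitemia, 2% hematocrit). Luciferase-reporter P. falciparum; decreased luminescence indicates inhibited growth, aimed at apicoplast-acting delayed death.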
HCMV inh: inhibitors of human cytomegalovirus | HFF cells, HCMV-luciferase reporter, 72 h; stronger effect = lower value | activity change, negative = inhibition, % at 57.5 µM | hit rate 4.5% among 410,000 | AID 1259415; in the data active means activity change below about -60%; inconclusive means no clear call, values can overlap the other calls; inactive means above about -39%; further: on the % scale 0 is the no-effect control and ±100 the full control effect
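Two compound doses tested in HFFs infected with HCMV-luciferase, MOI 1 PFU/cell, 72 h at 37C. Lysate luminescence read with OneGlo; data normalized against buffer-only and 10uM Salinomycin inhibitor controls.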
Shiga toxin inh: inhibitors of Shiga toxin in Vero cells; inhibition, % at 38.7 µM; hit rate 9.2% among 290,000; AID 2315; Vero cells, Shiga toxin protein synthesis inhibition reporter; in the data active means inhibition mostly above about 28%, no sharp cut-off; inactive means mostly below about 43%; further: 0% is about no effect
Pf growth 48h: inhibits P. falciparum growth in the first generation, 48 h. P. falciparum luciferase growth in erythrocytes, 48 h. Potency, µM (titrated, usually from 28.7 µM), for the others: at the top dose activity change, negative = inhibition, usual class: inhibitors. hit rate 5.9% among 310,000. AID 504832; further: potency means the concentration at half of the fitted maximal effect; on the % scale 0 is the no-effect control and ±100 the full control effect
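Read-out is firefly luciferase luminescence from an integrated reporter in P. falciparum, so falling signal marks reduced parasite growth. Infected erythrocytes were at 2% hematocrit and 0.1% parasitemia (final) in Albumax-supplemented RPMI 1640.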
* hit, by the source's call; i = inactive; u = inconclusive; x = no result given. Unless noted, the call rests on the fitted dose curve; in most records, active means well fitted inhibition curve with a large enough effect; inconclusive means small, poorly fitted or top-dose-only effect, or another doubt; inactive means no such curve, though single readings can be large or run the other way.

SMILES | CHX counter | Pf growth 96h | HCMV inh | Shiga toxin inh | Pf growth 48h
COc1ccc(-n2c(C)cc(C(=O)Cn3nc(C(=O)O)c4ccccc4c3=O)c2C)cc1 | 26* | u | -33 | 34* | u
COc1ccccc1NC(=S)NNC(=O)c1c(Cl)c(C)nn1C | 10 | u | 19 | 43* | 47%
CCOC(=O)c1cc(-c2ccc(C)cc2)n(CCC(=O)N2CCN(c3ccccn3)CC2)c1C | 7 | u | -14 | -10 | u
COc1ccc(N2CCN(c3ccc(-c4nc(-c5ccccc5)no4)cc3[N+](=O)[O-])CC2)cc1 | x | x | -10 | x | x
O=C(OCC(=O)N1CCN(C(=O)c2ccco2)CC1)c1ccc(Cl)nc1 | x | x | -19 | x | x
Cc1ccc(C(=O)CCC(=O)N2CCC(C(N)=O)CC2)s1 | x | -11% | -7 | x | -16%
NC1=NC(=O)/C(=C/c2cccc(F)c2)S1 | -2 | 0% | -26 | -6 | 4%
CC(=O)Nc1ccc(N(CC(O)Cn2c3ccccc3c3ccccc32)S(=O)(=O)c2ccc(C)cc2)cc1 (stereo not drawn) | 5 | -1% | -35 | -5 | 9.3µM*
c1ccc(-c2noc(CC3CCCCC3)n2)nc1 | 50* | 1% | -10 | 82* | 89%
Nc1ccccc1SSc1ccccc1N | 69* | u | 45 | 127* | u
O=C1CSC(c2ccccn2)N1c1cccc(Cl)c1 (stereo not drawn) | -2 | u | 10 | 32 | -11%
CCN(CC)C(=O)c1sc(NC(=O)c2cccnc2)c(C(=O)OC)c1C | -1 | 2.9µM* | -9 | -6 | 1%
Cc1ccc(Cl)c(OCC(=O)Nc2cccnc2)c1 | 58* | -1% | 44 | 105* | 75%
O=C(Cc1ccc(F)cc1)Nc1ccc2[nH]ncc2c1 | 1 | 31% | 85 | x | 13%
CCCC[n+]1ccn(-c2nc3c([N+](=O)[O-])cccc3n2C)c1 | 1 | 2.1µM* | 0 | -5 | 13µM*
O=C(CSc1nc2ccccc2c2nc3ccccc3n12)NCc1ccco1 | 28* | 7% | 26 | 50* | 9.3µM*
CCOC(=O)C1(Cc2cccc(Cl)c2)CCCN(C(=O)CCOC)C1 (stereo not drawn) | 13* | 5% | -5 | 18 | -4%
Cc1ccc(S(=O)(=O)c2cn(CC(=O)Nc3ccc4c(c3)OCO4)c3ccc(C)cc3c2=O)cc1 | x | x | -6 | x | x
O=C1CCN(c2ccc([N+](=O)[O-])cc2F)CC1 | 3 | 57% | 55 | 22 | 276%
CC(C)(C)C1CCc2c(sc(NC(=O)c3ccc(Cl)cc3)c2C(=O)NCc2ccco2)C1 (stereo not drawn) | x | x | 2 | x | x
N#Cc1c(NC(=O)CSc2ncnc3sccc23)oc(-c2ccco2)c1-c1ccco1 | -3 | 2.3µM* | -19 | -19 | x
CC(C)c1ccccc1NC(=S)NN(Cc1ccccc1)c1ccccc1 | 15 | 12µM* | -10 | -24 | u
COc1ccc(-c2cc(C(F)(F)F)c(C#N)c(SCC(=O)Nc3ccccc3F)n2)cc1 | x | x | 22 | x | x
CCOc1cc(-c2cc(N)n[nH]2)cc(OCC)c1OCC | -3 | 105% | 5 | 0 | 13µM*
Cc1ccc(-c2nc(-c3cccnc3)no2)c(C)c1 | 36* | -12% | 128 | 108* | u
SMILES | CHX counter | Pf growth 96h | HCMV inh | Shiga toxin inh | Pf growth 48h
Cc1nc2nc(NC(=O)c3cccc(Cl)c3)[nH]n2c(=O)c1Cc1ccccc1 | x | x | -7 | x | x
CCCCn1nnnc1C(c1cc2ccccc2o1)N1CCCN(C(=O)OC(C)(C)C)CC1 (stereo not drawn) | x | x | -15 | x | x
CCOC(=O)C1(Cc2ccc(Cl)cc2)CCN(Cc2cn(CC)nc2C)CC1 | -3 | -26% | u | -5 | -14%
O=C(N/N=C/c1cc(Cl)cc([N+](=O)[O-])c1O)NC12CC3CC(CC(C3)C1)C2 | -2 | 8% | 9 | -7 | -21%
C#CCN1[C@@H]2CCN(C2)c2cc(Br)ccc2S1(=O)=O | x | x | -4 | x | x
O=C(Cc1sc(Nc2ccccc2)nc1-c1ccccc1)NCc1ccccc1 | 31* | -85% | -25 | 63* | -23%
Cc1cccc(NC(=O)c2cc(S(=O)(=O)NCc3ccc4c(c3)OCO4)ccc2F)c1C | x | x | 50 | x | x
COc1ccc(S(=O)(=O)Nc2ccc(N3CCOCC3)nc2)cc1 | -5 | 8% | -2 | -7 | u
CC(=O)c1ccc(OCCCC(=O)NCCc2ccccc2)cc1 | 31* | u | 37 | 51 | 3%
N#Cc1ccc(CSc2nnc(-c3cccnc3)o2)cc1 | -2 | 2% | u | 8 | 11%
O=C(CSc1ncn[nH]1)c1ccc(OC(F)F)cc1 | 14* | 14% | u | 21 | 11%

Screening data deposited in PubChem by National Center for Advancing Translational Sciences (NCATS).
